Laboratory results as given in PubChem BioAssay (NCATS).
Records with an inconclusive call do not appear. Where a call stands in place of a potency, no number is given. A number with no mark means an inactive call. Active and inactive are the calls of the source. Calls follow the shape of the dose curve; as a rule, active = well fitted curve in the direction sought with a large enough effect; inconclusive = small, poorly fitted or top-dose-only effect, or another doubt; inactive = no such curve, though single readings can be large; an effect the other way counts as inactive or inconclusive. Square brackets hold non-standard residues; d marks the D form. Peptide text beside a SMILES is read from it. ξ: configuration not given here. ξPhe(βξ-Me) = CC(c1ccccc1)C(N)C(=O)O; GABA = NCCCC(=O)O

Key:
[1] = biological target: Cellular tumor antigen p53 (Homo sapiens) (UniProt P04637); experiment: Primary qHTS for small molecule compounds that upregulate eGFP-tagged delta133p53alpha (in N-terminal) cells. (AID 2060322); conditions: NCI-H358 eGFP-delta133p53alpha fluorescence, 24 h; activation: stronger effect = higher value; also: nearly all actives have a fitted effect of over 75% in size; also: potency is read from the fitted curve at half-maximal effect;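 as to activation: cells pre-induced with doxycycline then dosed without doxycycline; series mostly up to about 56 µM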
In short: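 NCI-H358 cells pre-induced 24 h with 10 ng/ml doxycycline for eGFP-delta133p53alpha, plated dox-free and exposed 24 h at 37C to titrated compounds. Fixed, Hoechst-stained; gated GFP peak intensity by laser scanning cytometry, normalized to DMSO (0%) and 57.5 uM 5-azacytidine (100%).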

[2] = biological target: Aldehyde dehydrogenase, mitochondrial (Homo sapiens) (UniProt P05091); experiment: qHTS for Inhibitors of the Aldehyde Dehydrogenase Family (ALDH2) Primary screen (AID 2061308); also: nearly all actives have a fitted effect of over 55% in size
[3] = biological target: Retinaldehyde dehydrogenase 3 (Homo sapiens) (UniProt P47895); experiment: qHTS for Inhibitors of the Aldehyde Dehydrogenase Family (ALDH1A3) Primary screen (AID 2061315)

Sequence of Cellular tumor antigen p53 (Homo sapiens) (P04637 whole entry, looked up): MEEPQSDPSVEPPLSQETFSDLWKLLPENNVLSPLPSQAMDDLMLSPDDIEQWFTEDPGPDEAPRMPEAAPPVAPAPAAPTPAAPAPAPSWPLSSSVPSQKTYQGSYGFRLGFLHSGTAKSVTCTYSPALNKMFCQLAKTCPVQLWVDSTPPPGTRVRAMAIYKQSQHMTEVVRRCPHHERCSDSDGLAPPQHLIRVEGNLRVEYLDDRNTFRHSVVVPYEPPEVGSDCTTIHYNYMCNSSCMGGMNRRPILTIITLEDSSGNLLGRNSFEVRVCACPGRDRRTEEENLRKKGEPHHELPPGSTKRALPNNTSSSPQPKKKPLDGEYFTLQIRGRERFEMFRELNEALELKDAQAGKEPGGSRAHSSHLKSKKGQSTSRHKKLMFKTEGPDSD

| SMILES | activation [1] [%] | Potency [2] | Potency [3] | Potency [1] |
| --- | --- | --- | --- | --- |
| CC1OC(OC2C(O)C(OC3CCC4(C)C(CCC5(C)C4CC=C4C6CC(C)(COC7OC(CO)C(O)C(O)C7O)CC(O)C6(C)CCC45C)C3(C)C)OC(C(=O)O)C2O)C(O)C(O)C1OC1OCC(O)C(O)C1O (configuration not stated) | -4.46 | inactive | inactive | – |
| C/C=C/C(O)C1OC(=O)CC1Nc1ccc(C(=O)O)cc1 (configuration not stated) | 5.34 | inactive | inactive | – |
| COC(=O)C1=CO[C@@H](O[C@@H]2O[C@H](CO)[C@@H](O)[C@H](O)[C@H]2O)[C@H]2[C@@H]1[C@H](O)C[C@]2(C)O | 3.57 | inactive | inactive | – |
| CCC(C)/C=C(C)/C=C/C1=CC2=C(Cl)C(=O)C(C)(OC(C)=O)C(=O)C2=CN1C(CCCN=C(N)N)C(=O)O (configuration not stated) | 16 | inactive | inactive | – |
| C=C1CCc2occ(C)c2[C@H]2[C@H]1[C@@]13O[C@@]1(C[C@@H](C)[C@H]3OC(C)=O)[C@H]1O[C@@]21C | -19.6 | inactive | inactive | – |
| CC(C)=C1CC2[C@](C)(CC[C@@H](OC(=O)C3(C)OC3C)[C@@]2(C)O)CC1=O (some centres not stated) | -20.6 | inactive | inactive | – |
| CC1C2=CC(=O)OC2(O)CC2C1CCC1C(C)(C)CCC(O)C21C (configuration not stated) | 0.763 | inactive | inactive | – |
| C=C(CCO[C@@H]1O[C@H](CO)[C@@H](O)[C@H](O)[C@H]1O)C(=O)O | -22.3 | inactive | inactive | – |
| CC(/C=C/C1=CC2=CC(=O)C(C)(O)C(O)C2=CO1)=C\C(C)CCO (configuration not stated) | 7.63 | inactive | inactive | – |
| CC(=O)O[C@@H]1CC2C(C)(C)C(=O)C=C[C@]2(C)C2CC[C@]3(C)C(=CC(=O)[C@@H]3c3ccoc3)[C@@]21C (some centres not stated) | 1.53 | inactive | inactive | – |
| C=C1C[C@@]23CC[C@@H]4[C@](C)(C(=O)O)CCC[C@@]4(C)C2=CC[C@H]1C3 | 0.763 | inactive | inactive | – |
| C[C@@H]1CC[C@]2(C(=O)O[C@@H]3O[C@H](CO[C@@H]4O[C@H](CO)[C@@H](O)[C@H](O)[C@H]4O)[C@@H](O)[C@H](O)[C@H]3O)CC[C@]3(C)C(=CCC4[C@@]5(C)CC[C@H](O)[C@](C)(C(=O)O)C5CC[C@]43C)[C@@H]2[C@]1(C)O (some centres not stated) | -6.11 | inactive | inactive | – |
| C=CC(C)(O)C1CC2C3(C)CCCC(C)(C)C3C(O)C(O)C2(C)O1 (configuration not stated) | -9.82 | inactive | inactive | – |
| CCC(C)/C=C(C)/C=C/C1=CC2=C(Cl)C(=O)C(C)(OC(C)=O)C(=O)C2=CN1C1CCCCN(C(CCC(N)=O)C(=O)O)C1=O (configuration not stated) | 2.68 | inactive | inactive | – |
| O=C(Nc1c(-c2cccs2)nc2ccccn12)c1ccc(Cl)cc1 | -8.59 | inactive | inactive | – |
| COc1ccc(F)cc1-c1cc(NC(=O)[C@@H]2CCCNC2)ncc1Cl | – | inactive | inactive | 0.269 µM (active) |
| C=C1C(=O)OC2/C=C(\CO)CC/C=C(\C=O)C(OC)C(OC(=O)C(C)CC)C12 (configuration not stated) | -6.11 | inactive | inactive | – |
| CC(C)=CCC/C(C)=C/COCC1OC(n2ccc(=O)[nH]c2=O)C(O)C1O (configuration not stated) | 17 | inactive | inactive | – |
| N#Cc1cnc2cnc(NCc3cccnc3)cc2c1Nc1ccc(F)c(Cl)c1 | – | inactive | inactive | 2.69 µM (active) |
| CC(C)CC1NC(=O)C(C(C)c2ccccc2)NC(=O)C(C(C)C)NC(=O)C(C)NC(=O)CCCNC(=O)C(Cc2c[nH]c3ccccc23)NC(=O)C(C)NC1=O (stereo not drawn) (cyclo([GABA]AV[ξPhe(βξ-Me)]LAW); configuration not given here) | 8.4 | inactive | inactive | – |
| Cc1ccc(S(=O)(=O)NCc2ccc(C(=O)NCCN(Cc3ccccc3)C(C)C)cc2)cc1 | 3.67 | inactive | inactive | – |
| C[N+]1(C)[C@@H]2C[C@@H](OC(=O)C(O)(c3cccs3)c3cccs3)C[C@H]1[C@@H]1O[C@@H]12 | 8.63 | inactive | inactive | – |
| CC1(C)CCC2(C(=O)OC3OC(COC4OC(CO)C(O)C(O)C4O)C(O)C(O)C3O)CCC3(C)C(=CCC4C5(C)CCC(OC6OCC(O)C(O)C6O)C(C)(C)C5CCC43C)C2C1O (configuration not stated) | -11.5 | inactive | inactive | – |
| CC1(C)CC[C@]2(C(=O)O[C@@H]3O[C@H](CO)[C@@H](O)[C@H](O)[C@H]3O)CC[C@]3(C)C(=CCC4[C@@]5(C)C[C@H](O)[C@H](O[C@@H]6OC[C@@H](O)[C@H](O)[C@H]6O)[C@@](C)(CO)C5CC[C@]43C)C2C1 (some centres not stated) | 11.6 | inactive | inactive | – |
